High-throughput results deposited in PubChem by National Center for Advancing Translational Sciences (NCATS).
D1 ag – Allosteric Agonists of the Human D1 Dopamine Receptor: qHTS; D(1A) dopamine receptor (Homo sapiens), P21728; HEK293 T-REx D1 cells, calcium flux, agonist mode; activation, % at 2 µM; 1% of 360,000 active; AID 504660, 2011; in the data active means activation above about 30%; further: 0% is about no effect
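Tetracycline-induced HEK293 TREx D1 cells, force-coupled to calcium signalling, were dye-loaded with a no-wash calcium kit. Compound was pin-added after a 10 s baseline. Fluorescence was read kinetically at 1 cycle/s for 180 s, with calcium rises flagged as agonism.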
D1 PAM – Potentiators of Human D1 Dopamine Receptor: qHTS | 0.036% of 360,000 active | D(1A) dopamine receptor (Homo sapiens), P21728 | potentiation, % at 10 µM | AID 504651, 2011 | HEK293 TREx D1 cells, calcium flux, dopamine EC20 potentiation; in the data active means potentiation above about 30%; further: 0% is about no effect
D3 ag – qHTS of D3 Dopamine Receptor Agonist: qHTS | D(3) dopamine receptor (Homo sapiens), P35462 | D3R DiscoveRx beta-arrestin cells, luminescence, 90 min | max activation, % | 0.58% of 410,000 active; in the data active means max activation above about 30%; further: 0% is about no effect
Target sequence (P35462 whole entry, looked up): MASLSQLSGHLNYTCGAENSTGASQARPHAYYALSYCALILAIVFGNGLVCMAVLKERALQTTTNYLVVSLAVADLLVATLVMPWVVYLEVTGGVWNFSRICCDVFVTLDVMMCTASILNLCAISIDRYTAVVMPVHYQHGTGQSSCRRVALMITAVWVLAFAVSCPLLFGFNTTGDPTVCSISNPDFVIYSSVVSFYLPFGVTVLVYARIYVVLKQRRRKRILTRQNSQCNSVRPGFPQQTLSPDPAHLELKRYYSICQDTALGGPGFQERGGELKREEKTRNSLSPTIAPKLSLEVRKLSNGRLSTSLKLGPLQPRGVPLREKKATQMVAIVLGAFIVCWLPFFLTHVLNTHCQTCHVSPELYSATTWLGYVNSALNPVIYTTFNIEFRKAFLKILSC
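Cells at 1500/well, incubated overnight, then treated with pinned compounds (dopamine as control) for 90 min at 37 degrees C. DiscoveRx reagent added for 30 - 60 minutes at room temperature; luminescence read.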
DRD3 antagonist – qHTS of D3 Dopamine Receptor Antagonist: qHTS; max response, negative = inhibition, %; 2.5% of 360,000 active; AID 652054, 2013; D3R cells, DiscoveRx beta-arrestin luminescence, antagonist mode; stronger effect = lower value; D(3) dopamine receptor (Homo sapiens), P35462; in the data active means max response below about -50%; inconclusive means no clear call, values can overlap the other calls; further: on the % scale 0 is the no-effect control and ±100 the full control effect
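Cells expressing the human receptor were seeded at 1500 cells/well, incubated overnight at 37 degrees C in 5% CO2, then exposed to library compounds with dopamine controls for 90 minutes at 37 degrees C before luminescent detection.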
ERG-DNA inh – qHTS for Small Molecule Inhibitors of the ERG Ets/DNA interaction; Transcriptional regulator ERG (Homo sapiens), P11308; fluorescence polarization, His-ERG Ets domain / labelled DNA; Potency, µM (series often up to 76.9 µM), inactives show at the highest dose FP activity, negative = inhibition, most hits filed as inhibitors; 0.028% of 370,000 active; AID 624246, 2012; active means well fitted inhibition curve with a large enough effect in the polarisation, with a control signal flat; inconclusive means small, poorly fitted or top-dose-only effect, or effect the other way, or a change in a side signal; inactive means no such curve, though single readings can be large or run the other way; the % refers to the polarisation;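 further: polarization taken with two DNA probes labelled with fluorescein and Texas red; potency means the concentration at half of the fitted maximal effect; % of control where 0% means no effect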
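His-tagged ERG Ets domain (1 uM in the protein solution; 300mM KCl, 50mM Tris-HCl, 1mM EDTA, 1mM DTT, pH 7.5) received compound, then a probe mix of 5 nM fluorescein-DNA and 100nM Texas-615-DNA. Fluorescence polarization was read for both dyes.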
D1 antag – Antagonist of Human D 1 Dopamine Receptor: qHTS; D(1A) dopamine receptor (Homo sapiens), P21728; HEK293 TREx D1 cells, calcium flux, dopamine EC80; stronger effect = lower value; activity change, negative = inhibition, % at 10 µM; 3.2% of 360,000 active; AID 504652, 2011; in the data active means activity change below about -30%; further: on the % scale 0 is the no-effect control and ±100 the full control effect
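Cells carrying a force-coupled, tetracycline-inducible human D1 receptor report calcium flux. Each well gets a 10 s baseline, compound with 180 s monitoring, then an EC80 dopamine stimulus with a second 180 s kinetic read.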
Starred values were filed as active, the others as inactive; ? = inconclusive; · = not tested or not shown; ! = not active in a repeat. In the library only some 6.1% were active in any assay of this set; here they are far more common.

SMILES | D1 ag | D1 PAM | D3 ag | DRD3 antagonist | ERG-DNA inh | D1 antag
COc1ccccc1CNc1nc2cc(-c3ccc(OC)c(OC)c3)sc2c(=O)n1C | · | · | 24 | 103 | · | ·
COC(=O)c1ccc(C)cc1 | · | · | 2 | 12 | -10% | ·
COc1ccc(CC(C)N2CCN(c3ccccc3OC)CC2)cc1OC (stereo unspecified) | 5 | -8 | -37 | -93* | 0% | 0
CC(=O)Nc1nnc(S(N)(=O)=O)s1 | 0 | 2 | 21 | 1 | -17% | 4
O=C(COc1ccc(S(=O)(=O)NC2CCCCC2)cc1)N1CCN(c2ccc(F)cc2)CC1 | 10 | -8 | 4 | -26 | 3% | -30*
O=C(c1ccc(Cl)cc1)c1c[nH]c(C(=O)NNc2cccc(Cl)n2)c1 | 3 | -2 | 0 | -4 | -3% | -31*
COc1ccc(C(=O)c2sc3nc(-c4ccccc4)ccc3c2N)cc1OC | 57* | -5 | 0 | 7 | -4% | 1
N#Cc1c2c(c(NCc3cccnc3)n3c1nc1ccccc13)CCC2 | 0 | -5 | -1 | -53* | -6% | 2
CCOC(=O)Cc1c(C)nc2cc(-c3ccc(C(C)(C)C)cc3)nn2c1C | 1 | -6 | 13 | · | 5% | -39*
CN(Cc1ccccc1)CC(O)COc1ccc(CNCCCOc2cccnc2)cc1 (stereo unspecified) | 9 | -9 | -12 | ? | 11% | -9
COc1ccc(CN2CCN(C(=O)c3ccco3)CC2)cc1OC | -2 | -1 | 45* | -25 | -3% | 8
COc1nc(NC(C)C)nc(N(C#N)CN2C(=O)c3ccccc3S2(=O)=O)n1 | 0 | 3 | -3 | -58* | -7% | 24
Cn1c(CCN2CCN(c3ccccn3)CC2)nc2cc(NS(=O)(=O)c3ccccc3)ccc21 | 7 | -13 | 23 | -16 | -4% | -32*
O=C(NNC(=S)Nc1cccc(C(F)(F)F)c1)c1cccc(Cl)c1 | 9 | -4 | 44* | 6 | -1% | 6
Cc1ccccc1-c1noc(-c2ccc(NC3CCCC3)c([N+](=O)[O-])c2)n1 | 1 | -3 | 6 | · | -1% | 3
Cc1nc(SCC(=O)c2ccc(F)cc2)c([N+](=O)[O-])[nH]1 | 1 | 1 | -5 | 19 | 1% | -3
CCc1cccc(OCCOCCN2CCCC2)c1 | 1 | -5 | -3 | -71* | -5% | 9
CCCCNC(=O)Cc1c(OC)ccc2cc(Br)ccc12 | 0 | -4 | 1 | -12 | -1% | -16
Cc1ccc(S(=O)c2snnc2C)cc1 (stereo unspecified) | 3 | 4 | 14 | 47 | 4% | 2
Cc1cc(F)cc(-c2cc(C(=O)NCC3CCCCC3)[nH]n2)c1 | · | · | -11 | ? | · | ·
COc1ccc(C)cc1S(=O)(=O)Nc1cc2c3c(c1)CC(=O)N3CCC2 | 0 | -2 | 3 | 11 | 6% | -14
Cc1onc(-c2c(Cl)cccc2Cl)c1C(=O)NC(C)(C)CO | 3 | 0 | -3 | -17 | -9% | -6
CCN(CC)c1ccc(C(=C2C=CC(=[N+](CC)CC)C=C2)c2ccccc2)cc1 | · | · | -16 | -105* | · | ·
CCOC(=O)CS(=O)(=O)c1ccccc1 | 3 | -7 | 0 | 4 | -1% | 0
CCN(CC)C(=O)Oc1ccc(Cl)c2cccnc12 | 3 | 1 | -12 | -6 | -4% | 3
SMILES | D1 ag | D1 PAM | D3 ag | DRD3 antagonist | ERG-DNA inh | D1 antag
COc1ccc(S(=O)(=O)Nc2cccc3ccccc23)cc1 | 0 | -4 | · | · | · | -1
NC(=O)C1CCN(Cc2cccc(OCc3ccccc3)c2)CC1 | 7 | -6 | -9 | -22 | -2% | 22
c1ccc2c(-c3c[nH]c4ccccc34)c3ccccc3nc2c1 | 2 | -4 | -4 | -53* | 4% | 23
Cc1ccc(-n2c(SCc3nc(-c4ccccc4C)no3)nnc2-c2ccncc2)cc1C | 13 | -1 | 1 | · | 1% | -34*
O=C(Cn1cncn1)c1ccc(Cl)cc1 | 1 | -6 | 2 | -80* | 2% | 8
COc1ccc(C(=O)NC2CC3CCCC(C2)N3Cc2ccccc2)c(OC)c1 (stereo unspecified) | 2 | -5 | -18 | -89* | -8% | -13
C=CCn1c(SCC(=O)Nc2ccc(OC)cc2)nnc1-c1cnccn1 | 1 | 32* | 4 | 1 | 1% | -9
CC[C@@]1(C(=O)OC)N[C@H](CN(C)S(=O)(=O)c2ccccc2)[C@@H]2C(=O)N(C)C(=O)[C@@H]21 | · | · | 34* | 12 | 0% | ·
O=S(=O)(NCc1c(Cl)cccc1Oc1ccccc1)c1ccc(F)cc1 | 29 | -4 | 0 | 61 | 12% | -34*
O=C1OCCC1=COCCCCCOC=C1CCOC1=O | · | · | -3 | -2 | · | ·
O=C(CN(c1cccc(C(F)(F)F)c1)S(=O)(=O)c1ccc(Cl)c([N+](=O)[O-])c1)NCc1ccccc1Cl | 4 | 1 | -5 | -23 | 8% | -19
O=[N+]([O-])c1cccc(S(=O)(=O)Nc2ccc(S(=O)(=O)N3CCCC3)cc2)c1 | · | · | 3 | -3 | 6% | ·
Cc1cc2nc(-c3ccc(=O)[nH]c3)n(Cc3ccccc3)c2cc1C | 4 | 0 | -3 | -11 | 8% | 16
COc1ccc2c(c1)CCC/C2=N\Nc1nc(C(=O)NN)cs1 | 1 | -5 | -6 | 8 | 2% | -2
Cn1cnnc1SCC(=O)Nc1ccccc1 | 2 | -1 | 10 | 22 | 5% | 4
Cc1ccccc1OCCN1CCC(Cc2ccccc2)CC1 | 4 | -10 | -13 | -91* | -15% | ·
Cc1ccccc1CC1(CO)CCCN(C(=O)CCC(F)(F)F)C1 (stereo unspecified) | 4 | 3 | 3 | 0 | 11% | 14
